Laboratory results reported in PMC10668032, “Altered binding affinity of SIX1-Q177R correlates with enhanced WNT5A and WNT pathway effector expression in Wilms tumor”.
Whole data set: some 33,000 sequences, median “e-score” near -0.053, cut for the highest 2% near 0.38. The sample as a whole holds a higher share of the highest values than the screen did.

Molecular target: T1, SIX1 homeodomain (reference allele) (human, UniProt Q15475 108-198)
T1 sequence: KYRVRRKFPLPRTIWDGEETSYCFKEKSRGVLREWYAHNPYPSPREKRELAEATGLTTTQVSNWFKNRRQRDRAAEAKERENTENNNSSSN
Experiment: universal protein binding microarray; Universal all-10-mer PBM (8x60K, AMADID 030236), 300 nM GST-tagged protein, Alexa Fluor 488 anti-GST; buffer, salt, pH and temperature not stated (as in Berger); high values mean tight binding
Details: protein: ivt; tags: N-terminal GST; dsDNA, one strand shown
Procedure, shortened: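 Homeodomains carrying a GST tag were produced by in vitro transcription/translation, then quantified by anti-GST western blot against a recombinant GST standard curve. Duplicate applications at 300 nM final concentration were made to universal 'all 10-mer' protein binding microarrays in 8×60K format. The Universal PBM Analysis Suite was used to express binding as 8-mer E-scores.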

Sequence	binding signal
CAAATATC	0.21 ± 0.0519 E-score
AGGATAGG	0.306 ± 0.0312 E-score
AGGCATAT	0.308 ± 0.0386 E-score
CAGGATCA	0.386 ± 0.00253 E-score
ATCCGGTG	0.405 ± 0.026 E-score
ATGATACC	0.4885 ± 0.000523 E-score
GCGGATAA	0.317 ± 0.0316 E-score
CTGATATA	0.358 ± 0.0287 E-score
CGGGATAG	0.268 ± 0.0112 E-score
CGTATGAA	0.15 ± 0.0134 E-score
CATCTAAG	0.178 ± 0.0937 E-score
CCGTCTCG	0.232 ± 0.00359 E-score
CTATCATC	0.34 ± 0.0172 E-score
ACGGATCA	0.43 ± 0.0139 E-score
GAATATCA	0.366 ± 0.0771 E-score
CGTATCAC	0.484 ± 0.00135 E-score
ATACTTGG	0.199 ± 0.00946 E-score
CATCATAC	0.151 ± 0.0343 E-score
GATAGTTA	0.153 ± 0.035 E-score
GTATTCTA	0.191 ± 0.00249 E-score
ATCCCCAT	0.295 ± 0.0355 E-score
AGACACCG	0.323 ± 0.0488 E-score
ACACCACC	0.293 ± 0.0475 E-score

Sequence	binding signal
TATTATGA	0.207 ± 0.134 E-score
CTATACGA	0.1804 ± 0.000898 E-score
ATACCACC	0.403 ± 0.00615 E-score
ATCTGATA	0.446 ± 0.0144 E-score
ATCGGTTG	0.238 ± 0.008 E-score
GAAAGATA	0.324 ± 0.096 E-score
TATACCCA	0.401 ± 0.0193 E-score
GCTATCGA	0.253 ± 0.0112 E-score
AGGATAAG	0.181 ± 0.0696 E-score
ATTTAATA	0.164 ± 0.0598 E-score
ATCTGTCA	0.208 ± 0.00539 E-score
ACACCTCT	0.239 ± 0.0609 E-score
AACACCCT	0.21 ± 0.0269 E-score
CATAGATC	0.249 E-score
AAAAGTAT	0.204 ± 0.154 E-score
GGGTATAC	0.416 ± 0.0059 E-score
GGTATTGA	0.3862 ± 0.0022 E-score
ATAGGATA	0.415 ± 0.0252 E-score
CATCGAAG	0.178 ± 0.0656 E-score
CCGATACC	0.478 ± 0.00955 E-score
ATACTTGA	0.222 ± 0.103 E-score
TATATTCA	0.166 ± 0.0205 E-score
GTGATCAC	0.306 ± 0.0127 E-score

Sequence	binding signal
TAGGGAGA	0.177 ± 0.0683 E-score
ACTGTATA	0.239 ± 0.0136 E-score
GGTATCGA	0.463 ± 0.00936 E-score
TGGATCCA	0.295 ± 0.0443 E-score
GATACTGC	0.44524 ± 0.000438 E-score
CTCAGGTA	0.16 ± 0.0411 E-score
CACCCCAC	0.263 ± 0.128 E-score
ACGGTATA	0.309 ± 0.0298 E-score
ACACGATG	0.156 ± 0.0256 E-score
CTGATCTA	0.2567 ± 0.000955 E-score
GAGGACAC	0.222 ± 0.0132 E-score
AACGCATA	0.203 ± 0.0681 E-score
AACCGGAT	0.316 ± 0.00955 E-score
AAATGATA	0.415 ± 0.0488 E-score
AGTGATAG	0.32 ± 0.0815 E-score
CGATACTA	0.424 ± 0.0171 E-score
ATAGATAT	0.389 ± 0.0559 E-score
ATCATAAC	0.2814 ± 0.00204 E-score
AGTTATCG	0.19 ± 0.0243 E-score
AATAGTAT	0.251 ± 0.0966 E-score
CCAGATAC	0.409 ± 0.0168 E-score
CAGAGATA	0.27 ± 0.0194 E-score
ATATTAGG	0.257 ± 0.0151 E-score

Sequence	binding signal
TATCGCCA	0.36392 ± 0.000113 E-score
CGTATCTA	0.349 ± 0.0276 E-score
AGTGTACC	0.16 ± 0.0592 E-score
ATCCTACC	0.299 ± 0.0201 E-score
ATACATTC	0.188 ± 0.0482 E-score
GGATTAGA	0.165 ± 0.00327 E-score
GCCTATCA	0.289 ± 0.00848 E-score
ACATATAC	0.244 ± 0.0208 E-score
GAGCAATA	0.151 ± 0.0211 E-score
AGTATCAA	0.444 ± 0.0435 E-score
ATTAAACC	0.174 ± 0.0609 E-score
CTGCGATA	0.342 ± 0.0342 E-score
ATATCAAA	0.374 ± 0.0809 E-score
GATCCAAA	0.207 ± 0.0442 E-score
ATAACCCC	0.251 ± 0.0341 E-score
ACTCCATC	0.162 ± 0.00629 E-score
ATACTCGG	0.316 ± 0.01 E-score
ATACCACG	0.291 ± 0.0123 E-score
CGCGACAC	0.254 ± 0.0327 E-score
GGGTGTGA	0.158 ± 0.0496 E-score
ATGTGATA	0.392 ± 0.0638 E-score
CCGGTAGA	0.151 ± 0.0265 E-score
AGATCGAT	0.345 ± 0.0116 E-score

Sequence	binding signal
ATCATTCC	0.291 ± 0.0446 E-score
ACGATCTC	0.189 ± 0.0362 E-score
GAGATCTC	0.292 ± 0.0824 E-score
CTTAACAC	0.151 ± 0.0479 E-score
GGATCAGA	0.414 ± 0.0101 E-score
ACACCGTA	0.344 ± 0.0258 E-score
ATCCGGAA	0.295 ± 0.0493 E-score
TATAGCGA	0.164 ± 0.0391 E-score
GGTGTAGA	0.317 ± 0.04 E-score
AATACGGA	0.169 ± 0.0478 E-score
GGGATAAC	0.303 ± 0.0153 E-score
AGATATGC	0.353 ± 0.0369 E-score
CGGATTGA	0.305 ± 0.0268 E-score
ATCATCAA	0.199 ± 0.0117 E-score
ACTATCTG	0.178 ± 0.0443 E-score
AGGTATTA	0.385 ± 0.0849 E-score
AGATCATC	0.344 ± 0.0462 E-score
AACTACAC	0.169 ± 0.006 E-score
GATCCGCA	0.411 ± 0.0362 E-score
